# Test system: not listed separately
# Test: small-molecule binders of probe aInhba, primary screen, biochemical, small-molecule microarray, 635/667 nm fluorescence (AID 1148);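 further: score merges 667nm spot fluorescence with signal-to-noise for antibody binding to printed compounds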
# Conditions: higher = more signal
row,Structure (SMILES),composite z-score
1,CCCC1(C(=O)OC)C=C2C(=C(C(C)C)C(=O)C2C)CN1 (centres undefined),-0.0791
2,CCCCCCc1nc(Cc2cc(OC)c(OC)c(OC)c2)c(C)c2c1[Si](C(C)C)(C(C)C)OC2,0.0275
3,COc1c(C)cc(-c2nc(-c3ccccc3)c3c(c2C)CO[Si]3(C(C)C)C(C)C)cc1C,-0.0604
4,[N-]=[N+]=Nc1ccccc1C[C@]1(C(=O)N2CCCCC2)N=C(c2ccc(OCCCO)cc2)O[C@H]1c1ccccc1,0.696

# Molecular target: Torsin-1A (Homo sapiens) (UniProt O14656)
# Sequence (O14656 whole entry, looked up): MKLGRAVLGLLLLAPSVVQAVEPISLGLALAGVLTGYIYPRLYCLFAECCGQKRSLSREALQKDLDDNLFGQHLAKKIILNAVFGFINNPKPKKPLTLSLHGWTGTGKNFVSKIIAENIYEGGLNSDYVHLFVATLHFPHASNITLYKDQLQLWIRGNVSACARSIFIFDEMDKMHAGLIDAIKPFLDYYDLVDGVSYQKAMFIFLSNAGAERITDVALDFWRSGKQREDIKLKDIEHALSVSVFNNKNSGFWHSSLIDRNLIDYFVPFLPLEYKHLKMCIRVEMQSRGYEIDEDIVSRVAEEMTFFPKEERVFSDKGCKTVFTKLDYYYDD
# Test: torsin A binders from cell lysate, primary screen, small-molecule microarray, wild-type, 635/667 nm (AID 1149)
# Conditions: COS7 hTOR1A-WT lysate, 635 nm fluorescence, higher = more signal
row,Structure (SMILES),composite z-score
1,COc1cc(Cc2cc3c(c(CCc4ccccc4)n2)[Si](C(C)C)(C(C)C)O[C@H]3c2ccccc2)cc(OC)c1OC,0.707
2,C[C@]12C(=O)N(CCO)[C@@H]3C(=O)N(c4ccc(Cl)cc4)CC=CC31O[C@@H]1/C=C\CCCOC(=O)C12 (some centres undefined),-1.5
3,COc1cc2c(cc1O)C(C)N(Cc1sc3ccccc3c1Cl)CC2 (centres undefined),-1.22
4,CN1C(=O)C2C=CC(C(O)c3ccc([N+](=O)[O-])cc3)N(Nc3ccccc3)C2C1=O (centres undefined),0.0754
5,COC(=O)[C@@]1(Cc2ccc(F)cc2)[C@H]2c3cc(C(=O)N(C)C)n(CCF)c3C[C@H]2CN1C(=O)c1ccccc1,0.632
6,O=C/C=C/c1ccc(-c2ccccc2)cc1,-0.0497
7,C=C(C(=O)CC[C@@H](OC(=O)c1ccccc1-c1ccccc1C(=O)O)c1ccc(OCCO)cc1)C(C)C,-0.13
8,COc1ccc(C#Cc2ccc3c(c2)[C@]2(C(=O)N3)[C@H](c3ccccc3OCCO)N3[C@H](c4ccccc4)[C@H](c4ccccc4)OC(=O)[C@H]3[C@@H]2C(=O)NC[C@H](O)c2ccccc2)cc1,0.138
9,O=C1NC(=O)C2C1C=CC(C(O)c1ccc(F)cc1)N2Nc1ccc(Cl)cc1Cl (centres undefined),-0.556
10,C[C@@]1([C@@H](NS(=O)(=O)c2cccc3cccnc23)c2ccc(-c3ccccc3)cc2)C[C@H]1C1CCCCC1,-0.293
11,O=C1N(Cc2ccccc2)c2ccccc2C[C@@]12N=C(c1ccc(OCCCO)cc1)O[C@H]2c1ccccc1,-0.133
12,COc1ccc(NN2C(C(O)c3ccccc3)C=CC3C(=O)N(C4CCCCC4)C(=O)C32)cc1 (centres undefined),0.473
13,C[C@]1(C(=O)NC2CC2)c2ccccc2C(=O)N(Cc2cc(F)cc(C(F)(F)F)c2)[C@H]1c1ccc(CO)cc1,-2.36
14,O=C(CS)NCCCCCCNC(=O)[C@H]1C[C@H]2C(=O)NCC(=O)N2[C@H]1c1cccc(OCCO)c1,0.168
15,COC(=O)[C@@]1(Cc2ccc(OC)cc2)[C@H]2c3cc(C(=O)N(C)C)n(Cc4c(CO)[nH]cc(C)c4=O)c3C[C@H]2CN1C(=O)c1ccccc1,0.351
16,COCCCNC(=O)[C@@]1(Cc2ccccc2I)c2ccccc2C(=O)N(C2CCCCC2)[C@H]1c1ccc(CO)cc1,-0.0751
17,COC(=O)[C@@]1(Cc2ccc(OC)cc2)[C@@H]2[C@@H](CC(=O)[C@H]2CC(=O)C(=O)N(C)C)CN1C(=O)c1ccccc1,-0.0909
18,C=C(C(=O)CC[C@@H](OC(=O)c1ccccc1-c1ccccc1C(=O)O)c1cccc(OCCO)c1)C(C)C,2.85

row,Structure (SMILES),composite z-score
1,CC(C)C[C@@H]1NC(=O)[C@H]2C[C@@H](C(=O)O)[C@@H](c3cccc(OCCO)c3)N2C1=O,0.994
2,Cc1ccc(S[C@]2(C(=O)NCc3ccccc3)CC(=O)N(Cc3ccccc3C(F)(F)F)[C@@H]2c2ccc(CO)cc2I)cc1,-0.545
3,CC(C)N1CC=CC23O[C@@H]4/C=C\CCCOC(=O)C4[C@H]2C(=O)N(C(C)CO)[C@@H]3C1=O (some centres undefined),-2.23
4,COC(=O)Cn1c(C(=O)N(C)C)cc2c1C[C@H]1CN(C(=O)c3ccccc3)[C@@](Cc3ccccc3)(C(=O)OC)[C@@H]21,0.263
5,COc1c(C)cc(-c2cc3c(c(CCc4ccccc4)n2)[Si](C(C)C)(C(C)C)O[C@H]3c2ccccc2)cc1C,-1.11
6,CCCCCN1CC=CC23O[C@@H]4/C=C\CCCOC(=O)C4[C@H]2C(=O)N(CCCCCO)[C@@H]3C1=O (some centres undefined),-2.11
7,C[C@]1(C(=O)NCC(F)(F)F)c2ccccc2C(=O)N(Cc2cc(C(F)(F)F)cc(C(F)(F)F)c2)[C@H]1c1ccc(CO)cc1,-0.469
8,COC(=O)C[C@H]1O[C@]2(C(=O)N(C)c3ccccc32)[C@@H](C)[C@@H]1[Si](C)(C)c1ccccc1,0.262
9,COc1ccc([Si](C)(C)[C@H]2[C@H](CC(=O)N3CCC[C@H]3CO)O[C@@]3(C(=O)N(C)c4ccccc43)[C@@H]2C)cc1,1.52
10,COCCOC(=O)N1C(=O)[C@@]2(c3cc(C#CCC(C(=O)OC)C(=O)OC)ccc31)[C@H](C(=O)N1CCc3cc(OC)c(OC)cc3C1)[C@H]1C(=O)O[C@H](c3ccccc3)[C@H](c3ccccc3)N1[C@@H]2c1ccccc1OCCO,0.897
11,O=C1C2C=CC(C(O)C(c3ccccc3)c3ccccc3)N(Nc3ccccc3F)C2C(=O)N1c1ccccc1 (centres undefined),1.02
12,CC1C2C(CCCO)=CC(C3C(=O)N(C(N)=O)C(=O)C23)N1Cc1cccc(OC(F)(F)F)c1 (centres undefined),0.438
13,CN(C)CCCC[C@@H]1NC(=O)[C@H]2C[C@@H](C(=O)NCCCCCCNC(=O)CS)[C@@H](c3cccc(OCCO)c3)N2C1=O,0.0638
14,CCCC1(C(=O)OC)C=C2C(=C(C(C)C)C(=O)C2C)CN1 (centres undefined),-0.814
15,CCCCCCc1nc(Cc2cc(OC)c(OC)c(OC)c2)c(C)c2c1[Si](C(C)C)(C(C)C)OC2,0.246
16,COc1c(C)cc(-c2nc(-c3ccccc3)c3c(c2C)CO[Si]3(C(C)C)C(C)C)cc1C,-0.0284
17,[N-]=[N+]=Nc1ccccc1C[C@]1(C(=O)N2CCCCC2)N=C(c2ccc(OCCCO)cc2)O[C@H]1c1ccccc1,0.351
